PubChem BioAssay (NCATS)
Inconclusive results are not listed. Unmarked numbers belong to inactive results. Active and inactive are the calls of the source. Calls follow the shape of the dose curve; as a rule, active = well fitted inhibition curve with a large enough effect; inconclusive = small, poorly fitted or top-dose-only effect; inactive = flat fitted curve, though single readings scatter.

Each compound was assayed on SC27B (assay: qHTS profiling for inhibitors of Plasmodium falciparum proliferation (AID 504749; also: nearly all actives have a fitted effect of over 60% in size;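 as to activity, negative = inhibition: 0% = DMSO vehicle and full inhibition = artemisinin control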)). Conditions: P. falciparum in erythrocytes, SYBR Green DNA, 72 h; series mostly up to 28.7 µM; activity, negative = inhibition: at the top concentration.
In short: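 Parasite proliferation within erythrocytes, 72 h exposure. Endpoint: SYBR Green I fluorescence after overnight lysis at room temperature. Controls: 0.29 uM artemisinin, DMSO.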
Potency is read from the fitted curve at half-maximal effect.

| Structure (SMILES) | activity, negative = inhibition | Potency |
| --- | --- | --- |
| C[C@H](Cn1cnc2c(N)ncnc21)OCP(=O)(O)O | -2.71% |  |
| N[C@@H](Cc1cc(I)c(Oc2cc(I)c(O)c(I)c2)c(I)c1)C(=O)O | -5.22% |  |
| CNC[C@H](O)c1ccc(O)c(O)c1 | -6.09% |  |
| Nc1ccc(S(N)(=O)=O)cc1 | 1.05% |  |
| CCCCc1ccc2nc(NC(=O)OC)[nH]c2c1 | 8.75% [at 12.8 µM] |  |
| COc1cc(OC)c(C(=O)CCCN2CCCC2)c(OC)c1 | 5.61% [at 12.8 µM] |  |
| CCN(CC)CCOc1ccc(Cc2ccccc2)cc1 | 7.58% |  |
| CCOC(=O)c1c(C)n(C)c2ccc(O)cc12 | 13.6% |  |
| Cc1cc(=O)c2c(O)c3c(O)cc(=O)c4c3c3c(cc(O)c1c23)C(C)(C)C=4O |  | 1580 nM (active) |
| Nc1ccn([C@@H]2O[C@H](CO)[C@@H](O)C2O)c(=O)n1 (stereo partly specified) | 11.1% |  |
| O=C(O)c1cccnc1Nc1cccc(C(F)(F)F)c1 | 0.0772% |  |
| CCC(C)(Oc1ccc(C2(c3ccc(OC(C)(CC)C(=O)O)cc3)CCCCC2)cc1)C(=O)O (stereo unspecified) | -1.24% |  |
| CCOc1cc(CC(=O)N[C@@H](CC(C)C)c2ccccc2N2CCCCC2)ccc1C(=O)O | 6.47% [at 12.8 µM] |  |
| CC(S)C(=O)NCC(=O)O (stereo unspecified) | 8.55% |  |
| COCCCOc1ccnc(CS(=O)c2nc3ccccc3[nH]2)c1C (stereo unspecified) | -19.8% |  |
| COc1cc2c(cc1OC)C1CC(=O)C(CC(C)C)CN1CC2 (stereo unspecified) | 9.08% |  |
| CNC[C@@H](O)[C@@H](O)[C@H](O)[C@H](O)CO | 4.25% |  |
| O=C(NCCO[N+](=O)[O-])c1cccnc1 | 14.2% |  |
| CC1(C)NC(=O)N(c2ccc([N+](=O)[O-])c(C(F)(F)F)c2)C1=O | 4.21% |  |
| Oc1ccc(OCc2ccccc2)cc1 | -7.45% [at 12.8 µM] |  |
| c1ccc2[nH]c(-c3cscn3)nc2c1 | -13.1% |  |
